# Source: PubChem BioAssay AID878 (University of Pittsburgh Molecular Library Screening Center, 2007)
# About 65 (0.03%) of roughly 200,000 compounds were called active. For the sample, actives were picked, then their nearest neighbours and some compounds at random. A number with no mark means an inactive call.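 Rule for the calls: active = activation of at least 50% relative to the plate's high and low controls in the primary single-dose screen; inactive = activation below 50%.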
# Experiment: compounds producing H2O2 with reducing agent – biochemical, NIH compound library profiling, artefact control for MLSCN library redox annotation, primary screen (AID 878);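 note: compound incubated with DTT at 0.8 mM final as the reducing agent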
# Conditions: DTT-dependent redox cycling H2O2, phenol red/HRP absorbance; at 10 µM; stronger effect = higher value; 100% = 100 µM peroxide control, 0% = buffer
row,Structure (SMILES),activation [%]
1,COCCNC(=O)c1ccc(N2CCC3(CC2)OCCO3)c([N+](=O)[O-])c1,0.43
2,Cc1cc(CNCc2c(C(=O)N(C)Cc3ccccc3)nc3ccccn23)nn1C,-1.78
3,Cc1ccc(C(C)(C)C)c(OCCCCN2CCCC2)c1,0.04
4,Cc1ccc(CNC(=O)COc2ccc3c(c2)CCC3)cc1,-0.27
5,O=C(C1=C[C@H](C2CC2)C[C@H](OCc2ccc(CO)cc2)O1)N1CCN(Cc2ccccc2)CC1,0.58
6,O=C(Nc1ccccc1)c1cc2ccccc2[nH]1,-0.39
7,Cc1cc(C)cc(N(CC(=O)N2CC=C(c3ccccc3)CC2)S(=O)(=O)c2c(C)noc2C)c1,-1.64
8,COc1ccc(OC)c(NC(=O)CN(Cc2ccc(Cl)cc2)S(C)(=O)=O)c1,-0.61
9,O=C(N/N=C/c1ccco1)c1ccc(C(=O)N/N=C/c2ccco2)o1,-0.77
10,O=C(N/N=C1\CCSC1)c1cc(Cl)ccc1O,-0.43
11,Cc1cccc(OC(=O)c2sc3ncn(C)c(=O)c3c2C)c1,0.69
12,COc1ccc(N2CCN(C(=O)COc3ccc4c(C)cc(=O)oc4c3)CC2)cc1,-0.38
13,CC(=O)C1(C)N(O)C(C)(C)C(c2cccs2)=[N+]1[O-] (configuration not stated),0.23
14,CCn1ccnc1CN1CCCC(C(=O)c2ccc3c4c(cccc24)CC3)C1 (configuration not stated),-1.32
15,O=C(Oc1cccc(N2C(=O)C3C4c5ccccc5C(c5ccccc54)C3C2=O)c1)c1ccco1 (configuration not stated),0.92
16,CCc1cccc(OC2OC(CO)C(O)C(O)C2NC(C)=O)c1 (configuration not stated),-0.96
17,O=C(Nc1cccc(S(=O)(=O)N2CCCCC2)c1)c1ccc2c(c1)OCO2,-0.11
18,Cc1cc(NC(=O)CN2C(=O)NC(CCc3ccccc3)C2=O)no1 (configuration not stated),-0.88
19,CCC(=O)N(Cc1cc2ccccc2[nH]c1=O)c1ccc(OC)cc1,-0.34
20,O=C1c2cccc3c([N+](=O)[O-])ccc(c23)C(=O)N1CC1CCCO1 (configuration not stated),-0.67
21,O=C(c1cccs1)n1nc(NCc2ccccc2)nc1NCc1ccccc1,-0.21
22,Cc1c(NC(=S)NCc2ccc(F)cc2)cccc1[N+](=O)[O-],0.02
23,COc1ccc(/C=C(\C#N)C(=O)ONC2=NCCCCC2)cc1,-1.95

row,Structure (SMILES),activation [%]
1,CCOC(=O)C1(Cc2ccccc2C(F)(F)F)CCN(C(=O)c2cc(C)n(C)n2)CC1,-0.12
2,COc1cc(NC(=S)NCc2ccco2)c(OC)cc1Cl,-0.01
3,COc1ccc(C(=O)Nc2sc(C)c(C)c2CN2CCOCC2)cc1,-0.23
4,CCN1CCN(CC(=O)c2cc(OC)c(OC)c(OC)c2)CC1,-2.87
5,C=CCN(Cc1nc(-c2cc(OC)c3c(c2)OCO3)oc1C)C1CCS(=O)(=O)C1 (configuration not stated),-0.18
6,Cc1nc(NC(=O)C2CCCCC2)sc1C,1.88
7,COc1ccc(/C=C/C(=O)c2ccc(NS(=O)(=O)c3ccc(C)cc3)cc2)cc1O,0.57
8,CCN1C(=O)/C(=c2\s/c(=C3\Sc4ccccc4N3C)c(=O)n2C)N(C)C1=S,-0.11
9,CCC(NC(=O)c1ccccc1NC(=O)c1ccccc1)C(=O)NNC(=O)CSc1nc2ccccc2o1 (configuration not stated),-0.15
10,Cc1ccc(C)c(OCC(=O)N2CCN(C(=O)c3ccco3)CC2)c1,-0.33
11,CCN(CC)c1ccc([N+](=O)[O-])cc1C(=O)O,0.13
12,CCOC(=O)c1c(C)[nH]c(=S)c(C#N)c1-c1ccccc1,-0.47
13,CCCCN=C1C([N+](=O)[O-])=CC=C2C1=NC1(CCCCC1)N2O,0.33
14,COC(=O)NNC1=CC(=O)CC(C)(C)C1,0.51
15,CCCCC(O)(CCCC)C(=O)NN(C(=O)CCl)c1ccccc1,0.06
16,CCOC(=O)C1=C(c2ccc(OC)cc2)C(=O)c2ccccc2C1=O,0.28
17,Cc1ccc(OCC(=O)OC(C)CN(C)Cc2ccccc2)cc1 (configuration not stated),-0.15
18,Cc1noc(C)c1COc1ccc2ccc(=O)oc2c1,-0.19
19,CCOCCCNC(=O)C(=O)NCCCOCC,-0.48
20,Cc1cc(C)cc(NC(=O)N2CCCCCCC2)c1,-0.28
21,Cc1ccc(-n2c(C)cc(/C=N\NC(=O)CC(=O)NC(C)C)c2C)cc1,0.08
22,O=C(COC(=O)c1ccc(F)cc1)Nc1nc2ccc([N+](=O)[O-])cc2s1,-0.91
23,CNC(=O)C(=O)N/N=C/c1ccccn1,0.83

row,Structure (SMILES),activation [%]
1,Cc1ccccc1-n1nnnc1SCCCC(=O)c1ccc(F)cc1,0.87
2,CCN(CC)CCCNC(=O)Cn1cnc2sc(C)c(S(=O)(=O)N3CCN(c4ncccn4)CC3)c2c1=O,-0.75
3,CCOC(=O)C1(O)CC(C)=NN1C(=O)c1cccc(Br)c1 (configuration not stated),-0.77
4,COc1ccc(CC(=O)N2N=C(C)CC2(O)C(F)(F)F)cc1 (configuration not stated),-0.18
5,Cc1ccc(-c2cc(=O)c3ccc(Cl)cc3[nH]2)cc1,-1.26
6,CCOC(=O)c1c(N)nn(C(=O)c2ccccc2)c1-c1ccccc1,-2.05
7,Oc1ccc(/C=N/Nc2ccc(C(F)(F)F)cn2)cc1O,-2.05
8,COc1ccc(S(=O)(=O)N/N=C\c2ccc(OC)c(COc3ccc(C)cc3[N+](=O)[O-])c2)cc1,0.79
9,COc1ccc(CCNC(=O)/C(C#N)=C2\N=C(NC(=O)c3cccs3)c3ccccc32)cc1,0.35
10,CCC1=NN(C(=O)Cc2ccc([N+](=O)[O-])cc2)C(O)(c2ccc(Br)cc2)C1 (configuration not stated),0.2
11,CC(C)NC(=O)c1ccccc1S(=O)c1ccccc1C#N (configuration not stated),0.13
12,CC(C)Cn1c(N)c(C(=O)COC(=O)CN2C(=O)C3CC=CCC3C2=O)c(=O)n(C)c1=O (configuration not stated),-0.26
13,Oc1cccc2ccc(/C=C/c3ccc(Br)s3)nc12,-0.18
14,O=C(CN1CCCCCC1)Nc1ccc(Br)cc1Br,0.33
15,COc1ccc(NC(=O)c2cc3nc(-c4ccccc4)cc(C)n3n2)cc1OC,-0.08
16,CN(c1ccc2nc3ccccc3c(=O)n2n1)C1CCCCC1,-0.26
17,CCOC(=O)C1CCN(S(=O)(=O)c2cc(F)ccc2OC)CC1,-0.4
18,CCc1nnc(NC(=O)C2CC(=O)N(c3ccc4c(c3)OCCO4)C2)s1 (configuration not stated),0.21
19,Cc1ccccc1NC(=O)c1ccc(COc2ccc3c(C)cc(=O)oc3c2)cc1,0.57
20,COC(=O)c1c(NC(=O)CN2CCN(S(=O)(=O)c3ccccc3[N+](=O)[O-])CC2)sc2c1CCC(C)C2 (configuration not stated),0.62
21,CC(C)(C)C(=O)N(Cc1ccccc1)c1ccccn1,-0.82
22,O=C(Cc1ccccc1)NNC(=O)C1CCN(c2ncccn2)CC1,-0.49
23,CCCCN1C(=O)/C(=C/C=C2/C=Cc3ccccc3N2CC)SC1=S,1.26

row,Structure (SMILES),activation [%]
1,Cc1cc(C)c(C#N)c(SCC(=O)Nc2ccccc2)n1,0.39
2,O=C(CSc1ncn[nH]1)NCc1ccc2c(c1)OCO2,-2.24
3,CCCCNC(=O)CCn1c(=O)c2ccccc2n(Cc2cc(C)ccc2C)c1=O,0.21
4,CC(=O)N1Cc2ccccc2CC1C(=O)O (configuration not stated),0.61
5,C=CCn1c(COc2ccc(F)cc2)nnc1SCC(=O)Nc1cccc(S(N)(=O)=O)c1,-0.73
6,CC(Nc1ccccc1)c1cccnc1 (configuration not stated),-1.74
7,COc1ccccc1C(=O)Nc1ccc(OCc2nnc3c4ccccc4c(C)nn23)cc1,-0.13
8,CCCOc1ccc(NC(=O)CC2C(=O)N(C)C(=S)N2Cc2ccc3c(c2)OCO3)cc1 (configuration not stated),-0.41
9,O=C(/C=C/c1cccc([N+](=O)[O-])c1)NCCSCc1ccco1,-0.1
10,CCOC(=O)C1=C(CN2CCCCCC2)NC(=O)NC1c1cccc([N+](=O)[O-])c1 (configuration not stated),-10.2
11,Cc1cc(NC(=O)CSc2nc3c(cc2C#N)CCCCC3)no1,-0.92
12,Cc1ccc(-n2c(SCC(=O)N/N=C/C=C/c3ccccc3[N+](=O)[O-])nc3ccccc3c2=O)cc1,0.36
13,C/[N+]([O-])=C\c1ccc([N+](=O)[O-])o1,0.48
14,COC(=O)C1=C(C(=O)OC)C(c2cc([N+](=O)[O-])ccc2O)c2sc(=O)[nH]c2S1 (configuration not stated),0.35
15,O=C(C1CC1)N1N=C2CCCCC2C1(O)C(F)(F)F (configuration not stated),-0.33
16,Cc1ccc(S(=O)(=O)C2C(=O)NC3(C)CC2c2ccccc2O3)cc1 (configuration not stated),0.78
17,Cc1ccc(S(=O)(=O)/N=C(/Nc2ccc3[nH]c(=O)[nH]c3c2)c2ccccc2)cc1,-0.98
18,COc1ccc(CCNC(=O)C(=O)NCc2ccccc2C)cc1OC,-0.24
19,COc1ccc2nc(Nc3nc(-c4ccncc4)cs3)sc2c1,-0.22
20,CNc1ccc(SC#N)cc1,-1.28
21,CCC(=O)/C(=C(/O)c1ccccc1)c1nc2ccccc2[nH]1,-0.31
22,FC(F)(F)c1cccc(Cc2noc(CN3CCC(N4CCCCC4)CC3)n2)c1,0.44
23,CCC1CCCCN1C(=O)CSc1nc(C)cc(C)n1 (configuration not stated),-1.65
